Screening data deposited in PubChem by National Center for Advancing Translational Sciences (NCATS).
The list is not random: actives were taken first. Their share in the collection is about 19%.
CHX counter: affects cycloheximide protein synthesis inhibition readout, counter-screen; AID 2314; max response, %; cell reporter, cycloheximide protein synthesis inhibition counterscreen; hit rate 12% among 300,000; in the data active means max response mostly above about 13%, no sharp cut-off; inactive means mostly below about 14%; further: read at 38.3 µM for the half of the compounds with a filed dose
Lassa entry inh: inhibitors of Lassa virus binding or cell entry; Lassa virus pseudotype entry inhibition, cell reporter; Potency, µM (highest dose often 37.9 µM), actives largely listed as inhibitors; hit rate 1.2% among 300,000; AID 540256; calls by dose curve; tested in HEK293 cells; further: nearly all actives have a fitted effect of over 50% in size
MARV entry inh: blocks Marburg virus binding to or entry into cells; Marburg virus pseudotyped entry inhibition, cell reporter; Potency, µM (titrated, usually from 37.8 µM), usual class: inhibitors; hit rate 1.8% among 300,000; calls by dose curve; tested in HEK293 cells
Shiga inhibitor: inhibitors of Shiga toxin in Vero cells. Vero cells, Shiga toxin protein synthesis inhibition reporter. AID 2315. hit rate 9.2% among 290,000. inhibition, % at 38.7 µM; in the data active means inhibition mostly above about 28%, no sharp cut-off; inactive means mostly below about 43%
Pf growth 96h: inhibits malaria parasite growth, 96 h. Potency, µM (doses to about 28.7 µM), usual class: inhibitors. P. falciparum luciferase reporter growth, 96 h. hit rate 6.9% among 320,000
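Cell-based qHTS: luciferase-tagged P. falciparum in erythrocytes (2% hematocrit, 0.05% parasitemia final) incubated with compounds for 96 hours, 37 C, 5% CO2; luciferase detection reagent then added and luminescence measured.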
Pf growth 48h: inhibits P. falciparum growth in the first generation, 48 h. P. falciparum luciferase growth in erythrocytes, 48 h. Potency, µM (series often up to 28.7 µM), actives largely listed as inhibitors. hit rate 5.9% among 310,000. AID 504832
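Erythrocytes infected with P. falciparum carrying an integrated firefly luciferase reporter (2% hematocrit, 0.1% parasitemia final) were exposed to compounds in RPMI 1640 with 0.5% Albumax at 37 C, 5% CO2. Growth inhibition was scored as reduced luminescence.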
Each line names hits and unclear results; the compound was inactive in the other large screens. Unless noted, the call rests on the fitted dose curve; in most records, active means well fitted inhibition curve with a large enough effect; inconclusive means small, poorly fitted or top-dose-only effect, or another doubt; inactive means no such curve, though single readings can be large or run the other way.

COc1ccccc1C(=O)Nn1c(C)nc2ccccc2c1=O	none (no result: Pf growth 48h)
O=[N+]([O-])c1ccc(OCC(O)CN(C2CCCCC2)C2CCCCC2)cc1 (stereo not drawn)	MARV entry inh inconclusive, Pf growth 96h inconclusive, Pf growth 48h inconclusive
O=C(NCc1ccc(F)cc1)C1CCN(S(=O)(=O)c2ccc(Br)s2)CC1	CHX counter 15, Lassa entry inh inconclusive, Shiga inhibitor 37, Pf growth 96h inconclusive, Pf growth 48h 9.3µM
Cn1c(C2=C(O)CN(Cc3ccccc3)C2=N)nc2ccccc21	CHX counter 33, Shiga inhibitor 33 (no result: Lassa entry inh, MARV entry inh)
COc1ccccc1NC(=O)CSc1nnc(-c2ccccn2)o1	Lassa entry inh inconclusive, MARV entry inh inconclusive
O=C1c2ccccc2N2C(=O)c3ccccc3[C@H]2N1c1ccccc1	Pf growth 96h inconclusive (no result: Pf growth 48h)
CC(C)(C)c1ccc(Cn2ccc(-c3ccc4c(c3)OCO4)n2)cc1	Pf growth 96h inconclusive
c1ccn2cc(-c3ccc4c(c3)OCCO4)nc2c1	none (no result: Lassa entry inh, MARV entry inh)
CC(CCN1CCCc2nc(C)c(C)cc21)=NOC[C@@H](C)[C@H](OCc1ccccc1)C(C)C	none (no result: CHX counter, Lassa entry inh, Shiga inhibitor, Pf growth 96h, Pf growth 48h)
CC(C)=CCN1CCN(Cc2cccn2-c2ccccn2)CC1CCO (stereo not drawn)	Pf growth 96h inconclusive
O=S(=O)(c1ccc(NCC2CCCCC2)nc1)N1CCOCC1	none
CCOC(=O)c1[nH]c2c(c1-c1ccccc1)C(=O)CC(c1ccccc1)C2 (stereo not drawn)	CHX counter 41, Shiga inhibitor 54, Pf growth 96h inconclusive
CCN(C(=O)COC(=O)c1cc(C)n(-c2ccc(F)cc2)c1C)C1CCS(=O)(=O)C1 (stereo not drawn)	Pf growth 48h inconclusive
CCOC(=O)C1CCN(CC(=O)Nc2cc(S(=O)(=O)N3CCCCC3)ccc2Cl)CC1	Lassa entry inh inconclusive, MARV entry inh inconclusive, Pf growth 96h inconclusive, Pf growth 48h 11.7µM (no result: CHX counter, Shiga inhibitor)
Oc1ccc2ccccc2c1CNc1ccc(Br)cn1	CHX counter 46, Shiga inhibitor 66, Pf growth 96h inconclusive (no result: Lassa entry inh, MARV entry inh)
COCCCNC(=O)/C(C#N)=C1\N=C(NC(=O)c2cccs2)c2ccccc21	CHX counter 17.7, Lassa entry inh inconclusive, MARV entry inh inconclusive
Cc1cccc2cc(CN(Cc3nnnn3Cc3ccco3)C3CCCC3)c3nnnn3c12	Shiga inhibitor 29, Pf growth 48h inconclusive
COc1cccc(C(=O)N/N=C(\CC(C)C)c2ccccc2)c1	CHX counter 21.7, Lassa entry inh inconclusive, Shiga inhibitor 55.1
O=C(CCc1ccccc1)N1CCCC1	Pf growth 96h inconclusive (no result: Lassa entry inh, MARV entry inh)
C[n+]1ccccc1/C=C/c1ccc(C#N)cc1	MARV entry inh inconclusive, Pf growth 96h inconclusive (no result: Shiga inhibitor)
CCn1c(SCC(=O)N(C(C)C)C(C)C)nnc1-c1cc2ccccc2cc1O	Pf growth 48h 1.9µM
COc1cccc(NCc2nnc(SCC(=O)N(C)C3CCS(=O)(=O)C3)n2C2CCCCC2)c1 (stereo not drawn)	Pf growth 96h inconclusive
O=[N+]([O-])c1ccc(/C=N/NC(=S)Nc2ccc(Cl)cc2Cl)s1	Pf growth 96h 3.29µM, Pf growth 48h 13.1µM (no result: Lassa entry inh, MARV entry inh)
C/C(=N/NC(=O)c1nnn(-c2nonc2N)c1-c1ccccc1)c1ccc2c(c1)OCO2	none (no result: Lassa entry inh)
CCOc1ccc(Nc2cc(C)nc(-n3nc(C)cc3C)n2)cc1	Lassa entry inh inconclusive, MARV entry inh 0.251µM, Pf growth 96h inconclusive, Pf growth 48h 1.85µM
Cc1ccc2nc(NC(=O)c3ccccn3)sc2c1	MARV entry inh inconclusive, Pf growth 96h inconclusive (no result: Lassa entry inh)
Cc1ccccc1CNC(=O)CCc1ccccc1	CHX counter 18, MARV entry inh inconclusive, Pf growth 96h inconclusive
COc1ccc(Nc2nc(N)nc(CSC(=S)N3CCOCC3)n2)cc1	CHX counter 39, Shiga inhibitor 67 (no result: Lassa entry inh, MARV entry inh)
CC(C)C(OC(=O)CCC(=O)Nc1nccs1)C(=O)NC1CCCCC1 (stereo not drawn)	none
COc1ccc(S(=O)(=O)N2CCOCC2)cc1NC(=O)c1ccc(-n2nc(C)cc2C)cc1	Pf growth 96h inconclusive, Pf growth 48h 10.4µM
CN1CCN(/C=N/C2=C(C#N)C(c3ccccc3)C3=C(CC(C)(C)CC3=O)O2)CC1 (stereo not drawn)	Pf growth 96h inconclusive
COc1ccc(OC)c(C(c2nnnn2C2CCCC2)N2CCN(c3ccccc3)CC2)c1 (stereo not drawn)	Lassa entry inh inconclusive, MARV entry inh 10µM, Pf growth 96h inconclusive, Pf growth 48h inconclusive
CC1CCCCC1NC(=S)Nc1ccc(SC(F)F)cc1 (stereo not drawn)	CHX counter 35, Lassa entry inh inconclusive, Shiga inhibitor 75 (no result: Pf growth 96h)
CC(NCC(O)COc1ccc2ccccc2c1)c1ccccc1 (stereo not drawn)	MARV entry inh inconclusive, Pf growth 96h 9.3µM, Pf growth 48h 9.3µM
COc1ccccc1NC(=O)CC(=O)c1cccc([N+](=O)[O-])c1	Lassa entry inh inconclusive, Pf growth 96h inconclusive
O=C(Cn1cc(C(F)(F)F)cc(Cl)c1=O)NCc1ccc(F)cc1	Lassa entry inh inconclusive, Shiga inhibitor 87.5
CSc1ccc(-c2nc(CSCC(=O)NC3CC3)c(C)o2)cc1	CHX counter 20, Shiga inhibitor 27 (no result: Lassa entry inh, MARV entry inh)
Cc1ccc(NC(=O)CSc2nc(=O)n(CCCN3CCOCC3)c3c2CCCC3)cc1	Pf growth 48h 13µM (no result: CHX counter, Shiga inhibitor)
CCC(C)(C(=O)NC1CCCCC1)N(Cc1cccs1)C(=O)c1ccccn1 (stereo not drawn)	Pf growth 96h inconclusive
NC(Cc1ccccc1)c1nc(-c2ccccc2)no1 (stereo not drawn)	CHX counter 30.4, Shiga inhibitor 38.1 (no result: Lassa entry inh, MARV entry inh)
CC(=O)Nc1cccc(-c2nc3ccc(NC(C)=O)cc3s2)c1	CHX counter 40, Shiga inhibitor 78 (no result: Lassa entry inh, MARV entry inh)
COc1cc(/C=N/N=C(\N)c2nonc2N)ccc1O	CHX counter 24, Lassa entry inh inconclusive, Shiga inhibitor 61
CC(C)(C)NC(=O)CSc1nc(-c2ccccc2)c(-c2ccccc2)[nH]1	MARV entry inh inconclusive, Pf growth 48h inconclusive (no result: Pf growth 96h)
COc1ccc(C(=O)Nc2cc(C)nn2-c2nc3ccccc3[nH]2)c(OC)c1	CHX counter 20.2, Pf growth 48h inconclusive (no result: Lassa entry inh, MARV entry inh)
Cc1noc(C)c1CSc1ccccc1C(=O)N1CCN(c2ccccc2)CC1	Lassa entry inh 10µM, Pf growth 96h inconclusive, Pf growth 48h inconclusive
COc1ccc(CN2CCC(CNC(=O)NC3CCCCC3)CC2)cc1	none (no result: Pf growth 48h)
Cn1nc(C(=O)NC2CCCN(Cc3ccccc3F)C2)c2ccccc2c1=O (stereo not drawn)	Lassa entry inh inconclusive, MARV entry inh inconclusive, Pf growth 96h inconclusive, Pf growth 48h inconclusive
CCn1c(SCC(=O)N(C)Cc2ccc(OC)c(F)c2)nc2cc(S(N)(=O)=O)ccc21	Pf growth 96h inconclusive
O=c1cccc2n1CC1CC2CN(Cc2ccc3c(c2)OCO3)C1 (stereo not drawn)	none (no result: Pf growth 48h)
C=CCn1c(O)c(N=NC(=S)Nc2ccc(OC)c(Cl)c2)c2ccccc21	Lassa entry inh inconclusive, MARV entry inh inconclusive, Pf growth 48h 3.7µM
O=C(CCCCCCN1C(=O)c2ccccc2C1=O)Nc1nccs1	Pf growth 48h inconclusive
CCCC(O)(c1ccccc1)C(CN1CCOCC1)c1ccccc1 (stereo not drawn)	Pf growth 96h inconclusive (no result: Lassa entry inh, MARV entry inh, Pf growth 48h)
CCSc1nnc(NC(=O)c2c(C)noc2C)s1	CHX counter 16, MARV entry inh inconclusive, Pf growth 96h inconclusive
